PubChem BioAssay AID1224904 (Broad Institute, 2016)
In all, about 37,000 compounds went through this assay and about 290 (0.78%) were called active. Not shown: some 10% with an inconclusive outcome.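 Rule for the calls: active = mean inhibition of at least 10% in the main channel, exceeding the control channel by a set limit; inconclusive = inhibition of 10% or more but channel gap under a set limit; inactive = mean inhibition below 10%.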 The entries come from a sample that favours actives as a whole.

Test: inhibitors of DUX4-driven ZSCAN4 reporter expression, primary screen, 293T cells, Gaussia and Italica luciferase (AID 1224904);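 for activity change, negative = inhibition: 0% = median of neutral control wells and -100% = median of positive control wells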
Conditions: 293T-iDUX4 ZSCAN4-Gaussia luciferase reporter, 24 h, stronger effect = lower value, concentration not given here; for Gaussia minus Italica difference: measured here: selective DUX4 reporter inhibition
[1] = measured here: Italica tet-on control reporter

SMILES | activity change, negative = inhibition | activity change, negative = inhibition [1] [%] | Gaussia minus Italica difference [%]
CCCNC(=O)[C@@H]1[C@@H](CO)[C@@H]2Cn3c(cccc3=O)[C@H]1N2C(=O)C1CCC1 | -0.71% (inactive) | 1.58 | -2.29
CN(C)C(=O)C[C@@H]1C[C@H]2c3cc(NC(=O)Nc4ccccc4F)ccc3O[C@H]2[C@@H](CO)O1 | 1.79% (inactive) | 4.62 | -2.83
O=C(Nc1cccc(F)c1)N1CC(=O)N2[C@H](CO)[C@H](c3ccc(C#CC4CC4)cc3)[C@@H]2C1 | 2.91% (inactive) | -11.7 | 14.6
O=C(Nc1ccccc1)N1C[C@H]2[C@@H](c3ccccc31)[C@H](CO)N2Cc1ccc(F)cc1 | -5.39% (inactive) | -0.0374 | -5.35
COc1ccc(CNC(=O)C[C@H]2C[C@@H]3c4cc(NC(=O)NC5CCCC5)ccc4O[C@@H]3[C@H](CO)O2)cc1 | 8.81% (inactive) | 6.85 | 1.96
CCS(=O)(=O)N1[C@H](CO)[C@@H](c2ccc(C#CC(C)C)cc2)[C@@H]1C#N | -1.24% (inactive) | -0.906 | -0.33
CN1C(=O)c2cc(NS(=O)(=O)c3ccc(Cl)cc3)ccc2OC[C@H]2O[C@@H](CC(=O)O)CC[C@H]21 | 2.17% (inactive) | -0.461 | 2.63
COc1cccc(-c2ccc([C@@H]3[C@@H](CO)N(C(=O)c4ccccn4)[C@H]3C#N)cc2)c1 | 5.81% (inactive) | -1.92 | 7.74
O=C(C[C@@H]1C[C@H]2c3cc(NC(=O)Nc4ccccc4F)ccc3O[C@H]2[C@@H](CO)O1)NCc1ccncc1 | -1.77% (inactive) | 0.554 | -2.32
CCC(=O)N1CC2(C1)CN(Cc1nccs1)[C@@H](CO)c1c2c2ccc(OC)cc2n1C | 20% (inactive) | 2.76 | 17.3
CC(C)[C@@H]1COCn2nncc2CCCC(=O)N1 | -6.02% (inactive) | 7.14 | -13.2
O=C(c1ccncc1)N1CC2(C1)[C@@H](c1ccccc1)[C@H](CO)N2C(=O)c1ccncc1 | 9.03% (inactive) | 0.77 | 8.26
O=C(Cc1ccncc1)N1C[C@@H]2N[C@H](C1)C2c1ccc(-c2ccc(F)cc2)cc1 (stereo partly specified) | -3.63% (inactive) | 1.35 | -4.98
C[C@@H](O)C#Cc1ccc([C@@H]2[C@H]3CN(C(=O)c4ccc5c(c4)OCO5)CCCCN3[C@H]2CO)cc1 | 1.93% (inactive) | 10.3 | -8.36
O=C(C[C@@H]1CC[C@@H]2[C@H](COC[C@H](O)CN2C(=O)c2cccnc2)O1)NC1Cc2ccccc2C1 | 3.73% (inactive) | -3.66 | 7.39
CCS(=O)(=O)N1CCC2(CC1)CN[C@H](CO)c1c2c2ccc(OC)cc2n1C | 14.5% (inactive) | 10.9 | 3.59
COC(=O)[C@@H]1[C@@H](CO)[C@@H]2Cn3c(ccc(-c4ccccc4F)c3=O)[C@@H]2N1CC1CCOCC1 | -4.32% (inactive) | 8.44 | -12.8
O=C(c1ccccc1F)N1C[C@@H]2[C@H](c3ccccc31)[C@H](CO)N2C(=O)C1CCCC1 | 1.9% (inactive) | 3.72 | -1.83

SMILES | activity change, negative = inhibition | activity change, negative = inhibition [1] [%] | Gaussia minus Italica difference [%]
COc1ccc(S(=O)(=O)N2CC[C@@H]3[C@@H](CO)Nc4ccc(C#Cc5cccnc5)cc4[C@@H]32)cc1 | 2.41% (inactive) | -7.96 | 10.4
O=C(CC1CC1)Nc1ccc2c(c1)[C@@H]1C[C@@H](CC(=O)NC3CCCCC3)O[C@H](CO)[C@@H]1O2 | 5.02% (inactive) | 5.44 | -0.425
C[C@@H]1CN([C@@H](C)CO)C(=O)c2c(c3ccccc3n2C)-c2ccccc2CO[C@H]1CN(C)Cc1cccc(C(=O)O)c1 | -0.025% (inactive) | -8.31 | 8.28
CCN(C[C@@H]1[C@H](c2ccccc2)[C@@H](CO)N1CC1CC1)C(=O)c1ccccn1 | -3.34% (inactive) | -1.85 | -1.49
Cc1ccc(S(=O)(=O)N(C)C[C@H]2OCc3ccccc3-c3ccccc3C(=O)N([C@@H](C)CO)C[C@@H]2C)cc1 | 10.1% (inactive) | 2.48 | 7.63
COc1ccc(NC(=O)Nc2ccc3c(c2)[C@@H]2C[C@@H](CC(=O)NCc4ccncc4)O[C@@H](CO)[C@@H]2O3)cc1 | -2.23% (inactive) | 2.02 | -4.25
O=C1CCC(=O)N[C@H](c2ccccc2)C/C=C\CCN1 | -2.86% (inactive) | -3.05 | 0.183
CCCNC(=O)[C@@H]1[C@@H](CO)[C@@H]2Cn3c(ccc(C4=CCCCC4)c3=O)[C@H]1N2CCC | 0.23% (inactive) | -0.339 | 0.57
CNC(=O)C[C@H]1CC[C@@H]2[C@H](COc3ccc(NC(=O)Nc4ccc(F)c(F)c4)cc3C(=O)N2C)O1 | -0.979% (inactive) | -3.84 | 2.86
CCC(=O)N1C[C@@H](O)COC[C@H]2O[C@H](CC(=O)NCC3CCCCC3)CC[C@@H]21 | 1.84% (inactive) | 0.272 | 1.57
COc1ccc2c3c(n(C)c2c1)[C@H](CO)N(Cc1ccccc1F)CC31CN(C(=O)C2CCC2)C1 | 6.19% (inactive) | 3.73 | 2.45
CN1C(=O)c2cc(NC(=O)c3ccc(Cl)cc3)ccc2OC[C@@H]2O[C@@H](CC(=O)O)CC[C@H]21 | 3.27% (inactive) | 2.43 | 0.834
OC[C@H]1[C@@H](c2ccc(C#CC3(O)CCCC3)cc2)[C@H]2CN(Cc3cncnc3)CCCCN21 | 13.2% (inactive) | 12.8 | 0.35
O=C(Cc1ccccc1)N1C[C@H]2[C@@H](c3ccccc31)[C@H](CO)N2C(=O)c1ccc(F)cc1 | 0.616% (inactive) | 2.82 | -2.21
CCCN1[C@H](C(=O)N2CCCCC2)[C@@H](CO)[C@@H]2Cn3c(ccc(-c4ccccc4F)c3=O)[C@@H]21 | -5.69% (inactive) | -0.135 | -5.56
CCC(=O)N1[C@H](CO)[C@@H]2c3ccccc3N(S(=O)(=O)c3ccccc3C)C[C@@H]21 | -0.934% (inactive) | -0.843 | -0.0907
COCC(=O)N1[C@H](CNC(=O)c2ccccn2)[C@H](c2ccccc2)[C@@H]1CO | -0.865% (inactive) | 1.68 | -2.54
